FBW7 act: FBW7 E3 ligase activators, primary screen, biochemical, AlphaScreen, human; F-box/WD repeat-containing protein 7 (Homo sapiens), Q969H0; AlphaScreen FBW7–phospho-cyclin E peptide binding, activator screen; normalized activity (activation), % at 26.1 µM; 650,000 tested, 0.13% active; AID 1259310, 2017; in the data active means normalized activity above about 1.9%;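 further: purified mutant Fbw7 with reduced substrate affinity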
TEAD-YAP inh: TEAD-YAP interaction inhibition, primary screen, TEAD-YAP interaction inhibitor project, luminescence, HEK-TIYL cells. TEAD-Gal4/YAP UAS-luciferase luminescence. inhibition, % at 9.12 µM. 640,000 tested, 1.4% active; in the data active means inhibition above about 32%;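 further: 0% = median of test compound wells and 100% = reference inhibitor wells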
GPR151 activ: activators of human GPR151, primary screen, cell-based, PathHunter beta-arrestin, luminescence; G-protein coupled receptor 151 (Homo sapiens), Q8TDV0; PathHunter beta-arrestin GPR151 cells; activation, % at 11.2 µM; 650,000 tested, 1% active; in the data active means activation above about 4.9%;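 further: 0% = median of compound wells and 100% = cells with positive control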
Target sequence (Q8TDV0 whole entry, looked up): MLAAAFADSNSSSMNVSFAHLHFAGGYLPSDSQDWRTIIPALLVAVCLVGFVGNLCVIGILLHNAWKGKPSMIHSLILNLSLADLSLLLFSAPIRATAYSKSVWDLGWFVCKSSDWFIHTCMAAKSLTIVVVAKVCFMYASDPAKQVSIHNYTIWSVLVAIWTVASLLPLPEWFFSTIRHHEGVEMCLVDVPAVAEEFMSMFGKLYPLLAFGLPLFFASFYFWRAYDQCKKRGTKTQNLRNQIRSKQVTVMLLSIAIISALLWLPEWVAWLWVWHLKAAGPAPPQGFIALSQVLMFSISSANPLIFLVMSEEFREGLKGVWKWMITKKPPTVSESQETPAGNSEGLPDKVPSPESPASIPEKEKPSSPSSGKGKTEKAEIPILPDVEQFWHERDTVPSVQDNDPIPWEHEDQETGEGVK
MITF inh: MITF inhibitors, primary screen, biochemical, AlphaScreen, human | Microphthalmia-associated transcription factor (Homo sapiens), O75030 | AlphaScreen MITF homodimerization, bead proximity signal | inhibition, % at 2.6 µM | 650,000 tested, 0.91% active | AID 1259374, 2018; in the data active means inhibition above about 50%;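 further: 0% = vehicle wells with protein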
GPR151 confirm: GPR151 activators, triplicate retest, confirmation, cell-based, PathHunter beta-arrestin, luminescence. AID 1508609, 2020. activation, % at 11.2 µM. shares compounds with GPR151 activ. GPR151 PathHunter beta-arrestin cells, 90 min; % of EA-reagent control over plate median. 6,700 tested, under 10 active;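 active means mean percent activation across replicates above the confirmation screen cutoff of 4.91%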
GPR119 ag: GPR119 activators in beta-arrestin cells, counter-screen for GPR151 activator project, cell-based, PathHunter beta-arrestin, luminescence, triplicate; shares compounds with GPR151 activ; 90 min; 0 = compound-well median, 100 = enzyme-acceptor control; activation, % at 11.2 µM; 6,700 tested, 0.3% active;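 active means mean percent activation in the counterscreen above 29.09%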;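 further: counterscreen on off-target GPR119 to flag nonselective hits from the GPR151 activator screen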
Active calls of the source: *; · = no result given; ! = not confirmed by another sample. The list is not random: actives were taken first. Their share in the collection is about 3.5%.

SMILES	FBW7 act	TEAD-YAP inh	GPR151 activ	MITF inh	GPR151 confirm	GPR119 ag
C#CCn1c(=NC(=O)c2cc(OC)c(OC)c(OC)c2)sc2cccc(OC)c21	0	3	-1	7	·	·
c1ccc(-n2cnc3c(NCc4cccnc4)nc(-c4ccc(N5CCOCC5)nc4)nc32)cc1	0	46*	5.7*	0	-1	-10
CC(C)CNC(=O)Cn1nnc2ccccc2c1=O	0	-9	7.7*	-2	0	2
CCN(CC)c1nc(NCc2cccnc2)nc(N2CCN(c3ccccn3)CC2)n1	0	-1	6.0*	7	-1	-14
CC(=O)Cn1c(=O)c2c(nc3n(-c4ccccc4C)c(C)c(C)n23)n(C)c1=O	0	5	5.5*	18	-1	-1
COc1ccc(C2Nc3ccccc3C(=O)N2c2ccc(C)cc2)cc1 (stereo not drawn)	0	-66	-1	10	·	·
COc1ccc(NC(=O)C(=O)NCc2ccncc2)cc1	0	4	5.1*	1	-1	-14
COc1cc(Nc2nc(Nc3ccccc3)nc3nc[nH]c23)cc(OC)c1OC	0	18	1	8	·	·
Cc1c(C(=O)c2ccc(Br)cc2)c(=O)n(C)c(=O)n1C	0	-2	5.8*	22	0	-2
Cc1cccc(NC(=O)Nc2cnn(-c3cccc(C(=O)Nc4ccnc(C)c4)c3)c2)c1	0	25	6.6*	-5	-1	-6
COc1ccc(-c2noc(N3CCCC(C(=O)Nc4ccccc4OC)C3)n2)cc1 (stereo not drawn)	0	-7	10*	0	0	-1
Cc1cccc(-c2nc(CS(=O)CC(=O)NC(C)c3ccccc3)c(C)o2)c1 (stereo not drawn)	0	3	7.2*	15	0	-1
O=C(NCc1cccc2ccccc12)Nc1ccc(Cl)c(N2CCCS2(=O)=O)c1	0	-3	0	41	·	·
C[C@H]1CC[C@@]2(OC1)O[C@H]1C[C@H]3[C@@H]4CC[C@@H]5C[C@@H](O)CC[C@]5(C)[C@H]4CC[C@]3(C)[C@H]1[C@@H]2C	0	9	5.6*!	9	1	-8
COc1ccc(NS(=O)(=O)c2ccc(OC)c(Cl)c2Cl)cc1OC	0	24	11*	-7	2	8
COc1ccc(/C=N/NC(=O)COc2cccc(C)c2)cc1O	0	2	14*	1	1	-2
Cc1cccc(-n2cc(-c3ccccc3)c3c(NCCO)ncnc32)c1	0	-11	-1	2	·	·
CC(C(=O)Nc1ccc(Br)cn1)N1Cc2ccccc2C1=O (stereo not drawn)	0	85*	7.2*	-1	0	-2
CCOC(=O)C1=CN(C)C=C(C(=O)OCC)C1c1ccc(OC)c(OCc2ccccc2)c1	1	-4	7.2*	-1	0	0
CCCCOC(C)n1cc(Cl)c(=O)[nH]c1=O (stereo not drawn)	0	7	5.1*	8	0	-2
CCN(CC)S(=O)(=O)c1cc(C(=O)Oc2cccc(NC(=O)c3ccc(Br)cc3)c2)ccc1C	0	20	0	-7	·	·
Cc1cc(=O)n2nc(N3CCCC3C(=O)NCCCN3CCCCC3)sc2n1 (stereo not drawn)	0	-2	5.0*	5	1	-13
CCC(=O)NC(c1cccs1)c1cc([N+](=O)[O-])c2cccnc2c1O (stereo not drawn)	-1	2	1	45	·	·
Cc1c(Cl)cccc1NC(=O)CSc1ncnc2c1sc1ccccc12	0	16	12*	5	-1	3
CCC(C)(C)NC(=O)CN(C)S(=O)(=O)c1ccc2c(c1)c(=O)n(C)c(=O)n2C	0	-10	0	18	·	·
SMILES	FBW7 act	TEAD-YAP inh	GPR151 activ	MITF inh	GPR151 confirm	GPR119 ag
CCOc1ccc(NC2SC(=O)NC2=O)cc1 (stereo not drawn)	0	9	5.0*	-2	-1	-9
Cc1ccccc1OCC(=O)Nc1nc(-c2ccccc2)cs1	0	-12	0	-1	·	·
CC(C)c1ccc(-c2csc(NC(=O)c3cc(Cl)cc(Cl)c3)n2)cc1	0	0	-1	-9	·	·
O=C(/C=C/c1ccco1)Nc1ccc(S(=O)(=O)N2CCCCCC2)cc1	0	2	-1	-6	·	·
COc1ccc(CCN2C(=O)NC(NC(C)=O)(C(F)(F)F)C2=O)cc1OC (stereo not drawn)	0	3	5.0*	12	0	-9
C[C@@H]1CN(Cc2ccc3c(c2)CN(Cc2ccc4c(c2)CCO4)CCO3)C[C@H](C)O1	0	-13	6.5*	-1	0	4
CCC(=O)N1c2ccccc2NC2=C(C(=O)CC(C)(C)C2)C1c1ccc(Cl)cc1 (stereo not drawn)	0	10	5.1*	0	0	-17
C=CCOc1c(Cl)cc(/C=c2/sc3n(c2=O)C(c2ccccc2OC(C)C)C(C(=O)OCC)=C(C)N=3)cc1OCC (stereo not drawn)	0	-9	2	-1	·	·
CSCCC(NC(C)=O)C(=O)Oc1ccc2c3c(c(=O)oc2c1)CCCC3 (stereo not drawn)	1	4	5.4*!	15	0	-4
CCOC(=O)c1c(NC(=O)C(C)Sc2nnc(CNC(=O)c3cccs3)n2-c2cccc(C)c2)sc2c1CCCC2 (stereo not drawn)	0	-2	-1	-1	·	·
Cc1cc(OS(=O)(=O)c2ccc(F)cc2)c(C)cc1CN1CCOCC1	0	9	-1	-5	·	·
COC(=O)c1ccccc1NC(=O)CN1C(=O)c2ccc([N+](=O)[O-])cc2C1=O	0	2	-1	8	·	·
Cc1sc2ncn(CC(=O)Nc3ccc(Oc4ccc(Cl)cc4)cc3)c(=O)c2c1C	0	10	3	-2	·	·
CCCCn1c(CNC(=O)c2ccc(OC)c(OC)c2)nnc1SCC(=O)Nc1sc2c(c1C(=O)OCC)CCC2	0	-19	-1	-4	·	·
O=C(Nc1nnc(N2CCCC2)s1)Nc1ccccc1F	0	-74	0	-3	·	·
COc1ccccc1-n1nc(C(=O)N2CCCC(C)C2)c2ccccc2c1=O (stereo not drawn)	0	2	0	-1	·	·
Cc1ccccc1CSc1nn2c(=O)c(C)nnc2s1	-1	1	6.8*	-6	1	14
CC[n+]1c(/C=C2\Sc3ccc(-c4ccccc4)cc3N2CCO)ccc2cc(OC)ccc21	-1	91*	14*	-22	0	0
CC(=O)c1cc(C)ccc1OC(=O)c1ccc([N+](=O)[O-])cc1	0	-1	6.4*	8	1	-9
